According to PubChem BioAssay (NCATS):
Several values for one entry are separate records, joined by “and”; a condition that tells them apart may be missing. Equal entries are not always repeated. Records with an inconclusive call do not appear. Where a call stands in place of a potency, no number is given. Activity calls are given as the source filed them. Unless noted, calls follow the shape of the dose curve; as a rule, active = well fitted curve in the direction sought with a large enough effect; inconclusive = small, poorly fitted or top-dose-only effect, or another doubt; inactive = no such curve, though single readings can be large; an effect the other way counts as inactive or inconclusive.

Legend:
[1] = qHTS for Inhibitors of Cell Surface uPA Generation: Validation Assay (AID 493164)
Method in brief: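 RAW 264.7 cells (4000/well) were plated overnight, then exposed for 18 h at 37 C, 5% CO2 to compounds in a 7-point 1:5 titration (2.45 nM–38.3 uM final). Intracellular ATP was read by ATP-Lite luminescence.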

[2] = target: Peptidyl-prolyl cis-trans isomerase NIMA-interacting 1 (Homo sapiens) (UniProt Q13526); experiment: qHTS Validation Assay to Find Inhibitors of Pin1 (AID 504536; active = well fitted inhibition curve with a large enough effect in the polarisation, with a control signal flat, not every such curve was filed as active; the % refers to the polarisation)
Chain of Peptidyl-prolyl cis-trans isomerase NIMA-interacting 1 (Homo sapiens) (Q13526 whole entry, looked up): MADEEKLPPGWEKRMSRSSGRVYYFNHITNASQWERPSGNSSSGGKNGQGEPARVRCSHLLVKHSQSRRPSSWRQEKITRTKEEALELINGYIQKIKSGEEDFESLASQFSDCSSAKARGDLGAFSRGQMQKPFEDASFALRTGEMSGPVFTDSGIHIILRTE
Method in brief: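 Fluorescence polarization competition: compounds (titration) displace HiFluor-488-labeled Pin1-1b peptide from Pin1 (0.3 uM final) in pH 7.5 HEPES buffer with DTT, 10 min at room temperature; %Activity normalized to no-enzyme wells, curves fitted.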

[3] = target: Phosphoglycerate kinase, glycosomal (Trypanosoma brucei brucei) (UniProt P07378); experiment: qHTS Validation Assay to Find Inhibitors of Phosphoglycerate Kinase (AID 504547)
Chain of Phosphoglycerate kinase, glycosomal (Trypanosoma brucei brucei) (P07378 whole entry, looked up): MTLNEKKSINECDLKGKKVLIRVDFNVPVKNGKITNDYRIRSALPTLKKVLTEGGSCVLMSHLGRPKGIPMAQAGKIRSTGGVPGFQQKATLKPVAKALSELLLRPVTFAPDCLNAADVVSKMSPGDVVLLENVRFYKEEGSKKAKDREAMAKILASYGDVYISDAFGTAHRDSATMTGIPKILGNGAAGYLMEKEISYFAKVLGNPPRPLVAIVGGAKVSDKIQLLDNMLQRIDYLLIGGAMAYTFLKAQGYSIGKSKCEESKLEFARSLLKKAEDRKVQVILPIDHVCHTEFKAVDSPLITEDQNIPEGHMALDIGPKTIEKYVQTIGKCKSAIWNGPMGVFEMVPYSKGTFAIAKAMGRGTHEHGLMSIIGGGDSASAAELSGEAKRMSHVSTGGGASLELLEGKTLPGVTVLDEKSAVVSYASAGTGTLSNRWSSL
Method in brief: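 PGK activity was coupled to GAPDH (100nM final), which generates the unstable substrate 1,3-bisphosphoglycerate in-well. Reactions ran 60 minutes at room temperature in 100mM TEA pH 7.6, 5mM MgCl2, 0.01% Tween-20, then Kinase-Glo Plus luminescence was read.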

[4] = target: phosphoglycerate mutase (Leishmania major) (UniProt Q4Q090); experiment: qHTS Validation Assay to Find Inhibitors of Phosphoglycerate Mutase (AID 504548);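 also: end-point luminescence from Kinase-GloPlus after the PGAM reaction; series mostly up to about 58 µM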
Chain of phosphoglycerate mutase (Leishmania major) (Q4Q090 1-553): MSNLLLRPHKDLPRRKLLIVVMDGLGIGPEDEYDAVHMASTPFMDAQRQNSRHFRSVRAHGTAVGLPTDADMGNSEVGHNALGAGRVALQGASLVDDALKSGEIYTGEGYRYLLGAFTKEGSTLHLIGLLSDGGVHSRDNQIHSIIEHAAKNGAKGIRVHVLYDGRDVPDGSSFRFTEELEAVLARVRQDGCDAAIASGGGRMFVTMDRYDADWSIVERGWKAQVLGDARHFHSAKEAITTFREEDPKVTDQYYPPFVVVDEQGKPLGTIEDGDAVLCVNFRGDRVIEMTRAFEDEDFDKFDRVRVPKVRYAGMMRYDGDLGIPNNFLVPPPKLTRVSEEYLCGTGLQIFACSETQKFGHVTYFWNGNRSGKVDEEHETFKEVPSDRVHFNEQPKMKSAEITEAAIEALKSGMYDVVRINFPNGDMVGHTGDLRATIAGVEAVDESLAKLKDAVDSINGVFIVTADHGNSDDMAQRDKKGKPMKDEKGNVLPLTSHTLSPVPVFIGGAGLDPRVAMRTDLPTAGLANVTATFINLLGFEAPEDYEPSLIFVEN
Method in brief: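 Inhibition of L. major PGAM was assessed by Kinase-GloPlus luminescence following a 45-minute room-temperature reaction with enzyme at 1.25nM final.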

[5] = qHTS for Inhibitors of ATXN expression: Validation (AID 588378); also: nearly all actives have a fitted effect of over 75% in size; also: potency is read from the fitted curve at half-maximal effect
Method in brief: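 Validation of ATXN2 expression inhibitors uses a cell-based luciferase fusion reporter in HEK293 cells, with 24 h compound exposure and paired viability (fluorescence) and reporter (luminescence) end-point reads.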

[6] = qHTS for Inhibitors of ATXN expression: Validation of Cytotoxic Assay (AID 588349)
Method in brief: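 Read-out: ATP-based luminescence (CellTiter Glo) reflecting viability of HEK293 cells after 72 hr incubation at 37 degrees C with a concentration series of each compound.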

[7] = target: Galactokinase (Homo sapiens) (UniProt P51570); experiment: qHTS Validation Assay for Inhibitors of Human Galactokinase (GALK) (AID 493189)
Chain of Galactokinase (Homo sapiens) (P51570 whole entry, looked up): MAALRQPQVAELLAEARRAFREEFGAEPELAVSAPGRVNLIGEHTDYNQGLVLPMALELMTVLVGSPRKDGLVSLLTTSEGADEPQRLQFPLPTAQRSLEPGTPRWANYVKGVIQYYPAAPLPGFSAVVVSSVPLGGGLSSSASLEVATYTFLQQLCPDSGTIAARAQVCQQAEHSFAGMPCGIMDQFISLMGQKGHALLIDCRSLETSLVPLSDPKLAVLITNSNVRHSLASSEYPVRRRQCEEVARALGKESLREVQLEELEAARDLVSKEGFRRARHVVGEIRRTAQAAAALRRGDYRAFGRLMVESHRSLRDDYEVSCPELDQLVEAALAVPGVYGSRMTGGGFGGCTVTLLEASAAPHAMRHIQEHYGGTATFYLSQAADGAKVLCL
Method in brief: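 Compounds were pin-transferred into ATP buffer, then GALK-galactose mix was added (final 5 nM enzyme, 100 uM galactose, 35 uM ATP). After 1 h at room temperature, remaining ATP was measured luminescently.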

[8] = Validation screen for small molecules that induce DNA re-replication in SW480 colon adenocarcinoma cells (AID 504364)
Method in brief: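 250 cells/well; compound pinned in; 48 hr, 37 C, 5% CO2; Hoechst added, 40 min; nuclear fluorescence imaged, 405 ex / 500-530 em; re-replication scored as increase in high-intensity nuclei.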

[9] = target: Luciferin 4-monooxygenase (Photinus pyralis) (UniProt P08659); experiment: Biochemical firefly luciferase enzyme assay for NPC (AID 624030);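 also: purified P. pyralis luciferase at 10 nM with luciferin and ATP substrate; series mostly up to about 59 µM; nearly all actives have a fitted effect of over 70% in size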
Chain of Luciferin 4-monooxygenase (Photinus pyralis) (P08659 whole entry, looked up): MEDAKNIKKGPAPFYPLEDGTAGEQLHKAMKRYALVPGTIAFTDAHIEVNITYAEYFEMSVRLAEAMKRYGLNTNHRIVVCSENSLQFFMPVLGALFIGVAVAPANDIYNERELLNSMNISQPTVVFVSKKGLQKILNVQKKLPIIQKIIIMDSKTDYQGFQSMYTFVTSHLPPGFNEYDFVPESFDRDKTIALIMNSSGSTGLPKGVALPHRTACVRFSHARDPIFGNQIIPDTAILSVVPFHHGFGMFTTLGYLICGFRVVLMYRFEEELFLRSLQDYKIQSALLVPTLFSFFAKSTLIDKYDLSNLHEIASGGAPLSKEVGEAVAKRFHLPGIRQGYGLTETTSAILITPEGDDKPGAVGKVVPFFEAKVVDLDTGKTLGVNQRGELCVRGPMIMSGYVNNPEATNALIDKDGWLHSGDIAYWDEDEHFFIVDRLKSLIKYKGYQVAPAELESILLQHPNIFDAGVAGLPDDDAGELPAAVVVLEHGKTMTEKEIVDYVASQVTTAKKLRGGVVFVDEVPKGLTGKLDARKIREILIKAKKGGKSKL
Method in brief: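 Purified P. pyralis luciferase at 10 nM in 50 mM Tris Acetate (final), luminescence read within 5 minutes of enzyme addition to compounds. Activity normalised to PTC124 versus DMSO; concentration-response curves classed by r2, magnitude and activity.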

[10] = target: DNA dC->dU-editing enzyme APOBEC-3G (Homo sapiens) (UniProt Q9HC16); experiment: qHTS for inhibitors of Vif-A3G interactions: Validation (AID 588379)
Chain of DNA dC->dU-editing enzyme APOBEC-3G (Homo sapiens) (Q9HC16 whole entry, looked up): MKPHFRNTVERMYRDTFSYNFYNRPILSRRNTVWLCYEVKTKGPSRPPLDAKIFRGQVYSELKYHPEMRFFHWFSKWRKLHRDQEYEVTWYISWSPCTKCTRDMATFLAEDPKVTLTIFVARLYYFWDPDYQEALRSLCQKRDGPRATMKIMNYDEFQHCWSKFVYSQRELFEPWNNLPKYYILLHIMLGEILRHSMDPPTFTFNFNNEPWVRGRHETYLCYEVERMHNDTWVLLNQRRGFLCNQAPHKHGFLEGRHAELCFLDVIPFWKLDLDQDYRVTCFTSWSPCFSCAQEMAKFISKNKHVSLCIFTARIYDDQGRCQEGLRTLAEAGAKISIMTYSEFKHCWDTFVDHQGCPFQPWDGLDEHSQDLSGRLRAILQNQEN
Method in brief: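 HeLa cells stably expressing Vif and A3G-eYFP, 700 cells/well, incubated overnight at 37 deg C, then exposed to compound overnight at 37 deg C. Inhibition of Vif-mediated degradation read as increased yellow fluorescence (Ex 488/Em 500-530) by laser-scanning cytometry.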

[11] = target: Ubiquitin carboxyl-terminal hydrolase 1 (Homo sapiens) (UniProt O94782); experiment: Inhibitors of USP1/UAF1: Pilot qHTS (AID 504865);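 also: rhodamine fluorescence freed from ubiquitin-rhodamine substrate followed over time; top concentration of the series differs between compounds; nearly all actives have a fitted effect of over 35% in size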
Chain of Ubiquitin carboxyl-terminal hydrolase 1 (Homo sapiens) (O94782 whole entry, looked up): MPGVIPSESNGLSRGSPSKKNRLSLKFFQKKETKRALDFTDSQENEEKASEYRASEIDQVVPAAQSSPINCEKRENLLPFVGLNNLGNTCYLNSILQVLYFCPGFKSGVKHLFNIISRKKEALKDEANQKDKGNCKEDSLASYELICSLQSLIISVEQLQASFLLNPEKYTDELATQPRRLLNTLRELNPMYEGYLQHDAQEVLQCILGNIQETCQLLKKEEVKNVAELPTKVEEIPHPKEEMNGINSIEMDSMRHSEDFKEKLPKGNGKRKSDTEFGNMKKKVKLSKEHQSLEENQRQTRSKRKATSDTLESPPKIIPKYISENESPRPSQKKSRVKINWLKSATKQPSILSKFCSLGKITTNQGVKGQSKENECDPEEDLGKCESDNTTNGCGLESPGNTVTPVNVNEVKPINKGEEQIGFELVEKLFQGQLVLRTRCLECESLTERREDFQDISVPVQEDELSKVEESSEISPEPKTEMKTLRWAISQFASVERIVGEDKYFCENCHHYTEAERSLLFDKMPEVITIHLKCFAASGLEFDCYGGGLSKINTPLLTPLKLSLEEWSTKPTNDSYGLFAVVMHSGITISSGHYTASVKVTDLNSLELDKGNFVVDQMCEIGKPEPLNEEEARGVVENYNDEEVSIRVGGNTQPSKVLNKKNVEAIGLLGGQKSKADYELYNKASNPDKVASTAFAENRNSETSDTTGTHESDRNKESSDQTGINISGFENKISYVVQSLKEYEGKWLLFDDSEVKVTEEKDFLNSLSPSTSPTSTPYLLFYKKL
Method in brief: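 Kinetic fluorescence assay: 1nM USP1/UAF1, 15 min compound preincubation, then 150nM Ub-Rho; 480/540 nm.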

[12] = target: Glucocorticoid receptor (Homo sapiens) (UniProt P04150); experiment: qHTS assay for small molecule antagonists of glucocorticoid receptor signaling (AID 588533; active = well fitted inhibition curve with a large enough effect in the signal ratio, with a control signal flat, not every such curve was filed as active; the % refers to the signal ratio)
Method in brief: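 Antagonist-mode qHTS: compound titrations added to GRE-bla HeLa cells, then dexamethasone 2 nM final; 18 h, 37 C. CCF4 FRET fluorescence normalized to dexamethasone and DMSO; IC50 from Hill fit.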

[13] = target: Vitamin D3 receptor (Homo sapiens) (UniProt P11473); experiment: qHTS assay for small molecule antagonists of vitamin D receptor signaling (AID 588541; calls by dose curve;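 also: receptor activated by calcitriol during compound treatment; series mostly up to about 77 µM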)
Chain of Vitamin D3 receptor (Homo sapiens) (P11473 whole entry, looked up): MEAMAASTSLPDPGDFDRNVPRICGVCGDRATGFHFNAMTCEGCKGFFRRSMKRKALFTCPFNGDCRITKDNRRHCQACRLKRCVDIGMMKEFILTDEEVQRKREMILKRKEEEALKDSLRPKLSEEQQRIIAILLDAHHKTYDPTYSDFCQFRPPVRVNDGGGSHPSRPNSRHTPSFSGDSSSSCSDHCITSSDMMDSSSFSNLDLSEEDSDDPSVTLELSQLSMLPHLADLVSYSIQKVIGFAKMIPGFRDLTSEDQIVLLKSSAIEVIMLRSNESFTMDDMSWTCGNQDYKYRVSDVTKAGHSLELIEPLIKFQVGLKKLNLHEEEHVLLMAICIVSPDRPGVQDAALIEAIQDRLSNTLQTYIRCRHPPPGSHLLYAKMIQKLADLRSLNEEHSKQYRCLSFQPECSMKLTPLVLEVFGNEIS
Method in brief: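 VDR-UAS-bla HEK293T cells in 2% charcoal-stripped FBS were stimulated with 1-alpha,25-dihydroxyvitamin D3 (3 nM final) plus compound for 16 h at 37 C. The beta-lactamase CCF4 readout was normalized to 50 nM agonist and DMSO, and Hill fits gave IC50.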

[14] = target: Vitamin D3 receptor (Homo sapiens) (UniProt P11473); experiment: qHTS assay for small molecule agonists of vitamin D receptor signaling (AID 588543; calls by dose curve)
Method in brief: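 qHTS in agonist mode: compound titrations stimulate a VDR-driven β-lactamase reporter in HEK293T cells over 16 h at 37 °C. Response normalized to 50 nM 1α,25-dihydroxyvitamin D3 = 100%, DMSO = 0%; Hill fitting gives EC50 and maximal response.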

[15] = qHTS assay for small molecule agonists of retinoid X receptor alpha signaling (AID 588544; calls by dose curve); settings: HEK293T RXRa-UAS-bla, beta-lactamase reporter, 18 h; 530 nm emission
[16] = target: Retinoic acid receptor RXR-alpha (Homo sapiens) (UniProt P19793); experiment: as above
Chain of Retinoic acid receptor RXR-alpha (Homo sapiens) (P19793 whole entry, looked up): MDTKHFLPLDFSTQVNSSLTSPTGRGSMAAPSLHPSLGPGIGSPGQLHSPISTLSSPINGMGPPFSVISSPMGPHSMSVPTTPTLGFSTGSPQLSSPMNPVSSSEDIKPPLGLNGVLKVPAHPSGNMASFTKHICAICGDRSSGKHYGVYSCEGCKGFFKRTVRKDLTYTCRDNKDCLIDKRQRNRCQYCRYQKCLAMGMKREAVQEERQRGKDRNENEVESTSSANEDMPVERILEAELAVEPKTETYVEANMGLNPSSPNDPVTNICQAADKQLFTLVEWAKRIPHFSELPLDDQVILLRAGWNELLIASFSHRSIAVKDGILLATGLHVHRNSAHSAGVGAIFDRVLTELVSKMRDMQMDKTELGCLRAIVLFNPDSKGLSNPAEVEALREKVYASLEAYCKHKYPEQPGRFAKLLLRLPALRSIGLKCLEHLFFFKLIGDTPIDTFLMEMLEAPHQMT

[17] = target: Thyroid hormone receptor beta (Homo sapiens) (UniProt P10828); experiment: qHTS assay for small molecule agonists of thyroid hormone receptor beta signaling (AID 588545; calls by dose curve)
Chain of Thyroid hormone receptor beta (Homo sapiens) (P10828 whole entry, looked up): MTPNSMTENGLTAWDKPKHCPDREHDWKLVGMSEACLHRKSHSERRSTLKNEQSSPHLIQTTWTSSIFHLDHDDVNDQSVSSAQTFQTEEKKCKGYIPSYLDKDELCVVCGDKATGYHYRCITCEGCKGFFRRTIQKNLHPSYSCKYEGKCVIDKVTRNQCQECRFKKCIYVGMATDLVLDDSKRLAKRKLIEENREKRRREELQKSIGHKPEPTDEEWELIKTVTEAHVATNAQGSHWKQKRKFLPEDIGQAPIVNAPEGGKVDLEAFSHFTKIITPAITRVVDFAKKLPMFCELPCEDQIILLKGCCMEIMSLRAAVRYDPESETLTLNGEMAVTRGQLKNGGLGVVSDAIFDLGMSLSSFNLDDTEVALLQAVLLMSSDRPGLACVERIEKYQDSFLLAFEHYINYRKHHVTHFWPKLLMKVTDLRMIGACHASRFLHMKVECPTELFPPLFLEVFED
Method in brief: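 In this cell-based screen, titrated compounds act on HEK 293 cells held in medium with 2% charcoal/dextran FBS, NEAA and pyruvate for 18 hrs at 37 C. Responses are expressed relative to T3 (10 nM) as 100% and basal DMSO as 0%.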

[18] = qHTS assay for small molecule antagonists of retinoid X receptor alpha signaling (AID 588546; active = well fitted inhibition curve with a large enough effect in the signal ratio, with a control signal flat, not every such curve was filed as active; the % refers to the signal ratio;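 also: cells stimulated with 9-cis-retinoic acid as agonist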); settings: HEK293T RXRa-UAS-bla, beta-lactamase ratio, antagonist mode; measured here: W530 green channel, cytotoxicity proxy
Method in brief: (§1)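 Beta-lactamase reporter inhibition, read as CCF4 fluorescence ratio (ex 405, em 460/530 nm) after 2 h at RT. HEK293T UAS-bla cells, 2500/well, were stimulated with 9-cis-RA at 500 or 100 nM final alongside test compound for 18 h at 37 C.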

[19] = target: Retinoic acid receptor RXR-alpha (Homo sapiens) (UniProt P19793); experiment: as above; settings: HEK293T RXRa-UAS-bla, beta-lactamase ratio, antagonist mode
Method in brief: as §1

[20] = target: Thyroid hormone receptor beta (Homo sapiens) (UniProt P10828); experiment: qHTS assay for small molecule antagonists of thyroid hormone receptor beta signaling (AID 588547; active = well fitted inhibition curve with a large enough effect in the signal ratio, with a control signal flat, not every such curve was filed as active; the % refers to the signal ratio;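 also: cells stimulated with 0.4 nM T3 agonist during compound exposure; series mostly up to about 77 µM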); settings: TR-UAS-bla HEK293, beta-lactamase ratio, antagonist mode, 18 h
Method in brief: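 TR-UAS-bla GripTite HEK293 cells in 2% charcoal/dextran FBS medium; compounds 0.59 nM to 92 uM with T3 at 0.4nM final, 18 h at 37 C. Beta-lactamase read by CCF4 fluorescence (460/530 nm); Hill fits gave IC50 and efficacy.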

## C=CCc1cccc(C=NNC(=O)CN2CCN(Cc3ccccc3)CC2)c1O
[1]
  outcome: inactive
[2]
  outcome: inactive
[3]
  outcome: inactive
[4]
  outcome: inactive
[5]
  Potency: 3.55 µM (active)

## C[C@H]1O[C@@H](n2cc(F)c(=O)[nH]c2=O)[C@H](O)[C@H]1O
[1]
  outcome: inactive
[2]
  outcome: inactive
[3]
  outcome: inactive
[4]
  outcome: inactive
[6]
  outcome: inactive
[5]
  Potency: inactive

## CCNC(=O)[C@H]1O[C@@H](n2cnc3c(N)nc(NCCc4ccc(CCC(=O)O)cc4)nc32)[C@H](O)[C@H]1O
[7]
  outcome: inactive
[8]
  outcome: inactive

## O=C(CCCN1CCN(c2ccc(F)cc2)CC1)NC1c2ccccc2CSc2ccccc21 (stereo not given)
[9]
  outcome: inactive

## CCC[C@H](N[C@@H](C)C(=O)N1[C@@H]2CCCC[C@H]2C[C@H]1C(=O)O)C(=O)OCC
[9]
  outcome: inactive

## O=c1cc(-c2ccc(O)c(O)c2)oc2cc(O)cc(O)c12
[10]
  outcome: inactive

## COc1ccc(CCN(C)CCCOc2ccc(S(=O)(=O)c3[nH]c4ccccc4c3C(C)C)cc2)cc1OC
[10]
  outcome: inactive

## COc1cc2c(cc1OC)CC(=O)N(CCCN(C)C[C@H]1Cc3cc(OC)c(OC)cc31)CC2
[11]
  Potency: inactive
[9]
  outcome: inactive

## NS(=O)(=O)c1cc(Cl)c(Cl)c(S(N)(=O)=O)c1
[11]
  Potency: inactive
[9]
  outcome: inactive

## CCC(=O)OCC(=O)[C@@]1(OC(=O)CC)[C@@H](C)C[C@@H]2[C@H]3CCC4=CC(=O)C=C[C@]4(C)[C@@]3(F)[C@@H](O)C[C@@]21C
[9]
  outcome: inactive

## CN(C)CCN(Cc1ccc(Cl)cc1)c1ccccn1
[11]
  Potency: inactive
[9]
  outcome: inactive

## N#Cc1c(N(CC(=O)O)CC(=O)O)sc(C(=O)O)c1CC(=O)O
[11]
  Potency: inactive
[9]
  outcome: inactive

## O=C1CN2Cc3c(ccc(Cl)c3Cl)N=C2N1
[9]
  outcome: inactive

## O=C(O)c1nc(=O)[nH]c(=O)[nH]1
[11]
  Potency: inactive
[9]
  outcome: inactive

## CCCCCCCCCCCCCCCC(=O)O[C@H]1[C@@H](O)[C@@H](O)[C@@H]([C@H](NC(=O)[C@@H]2C[C@@H](CCC)CN2C)[C@H](C)Cl)O[C@@H]1SC
[9]
  outcome: inactive

## CC[C@]1(O)C[C@H]2CN(CCC3=c4ccccc4=N[C]3[C@@](C(=O)OC)(c3cc4c(cc3OC)N(C)[C@H]3[C@@](O)(C(N)=O)[C@H](O)[C@]5(CC)C=CCN6CC[C@]43[C@@H]65)C2)C1
[9]
  outcome: inactive

## CS(=O)(=O)c1ccc(C2=C(c3ccccc3)C(=O)OC2)cc1
[11]
  Potency: inactive
[9]
  outcome: inactive

## C[C@@H]1C[C@H]2[C@@H]3CCC4=CC(=O)C=C[C@]4(C)[C@@]3(F)[C@@H](O)C[C@]2(C)[C@@]1(O)C(=O)CO
[12]
  outcome: inactive
[13]
  outcome: inactive
[14]
  outcome: inactive
[15]
  max response: 10.8% and 0.324%
[16]
  outcome: inactive
[17]
  outcome: inactive
[18]
  max response: 18.8% and -5.96%
[19]
  max response: -0.0279% (inactive) and -1.12% (inactive)
[20]
  activity change % (negative = inhibition): 1.08% (inactive) and 5.56% (inactive)

## CC[C@H]1OC(=O)[C@H](C)[C@@H](O[C@H]2C[C@@](C)(OC)[C@@H](O)[C@H](C)O2)[C@H](C)[C@@H](O[C@@H]2O[C@H](C)C[C@H](N(C)C)[C@H]2O)[C@](C)(O)C[C@H](C)C(=NOCOCCOC)[C@H](C)[C@@H](O)[C@]1(C)O
[9]
  outcome: inactive

## C[C@@H](O[C@H]1OCCN(Cc2n[nH]c(=O)[nH]2)[C@@H]1c1ccc(F)cc1)c1cc(C(F)(F)F)cc(C(F)(F)F)c1
[9]
  outcome: inactive

## CCCCC(F)(F)[C@@]1(O)CC[C@H]2[C@H](CC(=O)[C@@H]2CCCCCCC(=O)O)O1
[9]
  outcome: inactive

## CC(C)(CO)[C@@H](O)C(=O)NCCC(=O)O
[9]
  outcome: inactive

## Clc1ccc(COC(Cn2ccnc2)c2ccc(Cl)cc2Cl)c(Cl)c1 (stereo not given)
[9]
  outcome: inactive

## CC[C@@H]([C@H](C)O)n1ncn(-c2ccc(N3CCN(c4ccc(OCC5CO[C@@](Cn6cncn6)(c6ccc(F)cc6F)C5)cc4)CC3)cc2)c1=O (stereo not given in full)
[9]
  outcome: inactive

## Fc1ccc(C(c2ccc(F)cc2)N2CCN(CC=Cc3ccccc3)CC2)cc1
[9]
  outcome: inactive

## C=C1c2cccc(O)c2C(O)=C2C(=O)[C@@]3(O)C(O)=C(C(N)=O)C(=O)[C@@H](N(C)C)[C@@H]3[C@@H](O)[C@H]12
[9]
  outcome: inactive
